The values below come from PubChem BioAssay (Tox21).

Each structure is given as a SMILES string. Results filed as inconclusive are left out. A number with no mark means an inactive call. Activity calls are given as the source filed them. The call rests on the fitted dose curve; in most records, active means well fitted curve in the direction sought with a large enough effect in the repeat runs; inconclusive means weak or mixed curves; inactive means no such curve, though single readings can be large; an effect the other way counts as inactive or inconclusive.

The nature of assay [1]: qHTS RealTime-Glo MT Cell Viability Assay in HEK293 cells - 16 hour (AID 1224872). Further: nearly all actives have a fitted effect of over 50% in size. Further: potency means the concentration at half of the fitted maximal effect. On activity change, negative = cytotoxicity: top concentration of the series differs between compounds. The gist of the method:
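Viability tracked continuously by luminescence as live cells reduce a prosubstrate for NanoLuc; HEK293 cells preincubated 5 h, compound-treated at 37 C, and read at 0, 8, 16, 24, 32 and 40 h.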
A general note: In qHTS, concentration-response curves come from the screen itself.

A short description of assay [2]: qHTS RealTime-Glo MT Cell Viability Assay in HepG2 cells - 8 hour (AID 1224873). Further: nearly all actives have a fitted effect of over 55% in size. In a few lines:
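Real-time viability: cells seeded at 600 per well together with NanoLuc and cell-permeant prosubstrate, compounds added after 5 h incubation. Luminescence tracked at 0, 8, 16, 24, 32 and 40 h of exposure.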

The nature of assay [3]: qHTS RealTime-Glo MT Cell Viability Assay in HEK293 cells - 40 hour (AID 1224874). Further: nearly all actives have a fitted effect of over 50% in size. Further: potency means the concentration at half of the fitted maximal effect. The conditions noted are these: RealTime-Glo luminescence; max response: active compounds read low. The gist of the method:
(§1)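 Tox21 screen in HEK293 using RealTime-Glo MT chemistry, with cells and reagent co-dispensed. Luminescence proportional to viable cell number was captured at intervals during 40 h compound exposure at 37 C.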

Assay [4] can be described thus: A CellTox Green Cytotoxicity Assay to monitor cytotoxicity in HEK293 cells - 24 hour (AID 1224875). Further: series mostly up to about 77 µM; nearly all actives have a fitted effect of over 45% in size. In a few lines:
(§2)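 Seeding of HEK293 cells together with cytotoxicity dye preceded a 5 h incubation at 37 C/5% CO2. Test compounds in DMSO were then added and fluorescence monitored across 40 h.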

Assay [5] can be described thus: A CellTox Green Cytotoxicity Assay to monitor cytotoxicity in HepG2 cells - 16 hour (AID 1224876). Further: nearly all actives have a fitted effect of over 45% in size. In a few lines:
(§3)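 Nonlytic assay: viable cells exclude the dye, so fluorescence scales with cell death. HepG2 at 600 cells/well, compounds added after 5 h, signal read across 40 h.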

A short description of assay [6]: qHTS RealTime-Glo MT Cell Viability Assay in HepG2 cells - 32 hour (AID 1224877). Further: nearly all actives have a fitted effect of over 55% in size. The gist of the method: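 Viability was tracked continuously by NanoLuc luminescence from prosubstrate reduced by living HepG2 cells, at successive time points over 40 h of compound exposure. Cells with reagent were preincubated 5 h at 37 °C before compound addition.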
A short description of assay [7]: A CellTox Green Cytotoxicity Assay to monitor cytotoxicity in HepG2 cells - 24 hour (AID 1224878). Further: nearly all actives have a fitted effect of over 45% in size. The gist of the method: as §3
A short description of assay [8]: A CellTox Green Cytotoxicity Assay to monitor cytotoxicity in HepG2 cells - 40 hour (AID 1224879). Further: nearly all actives have a fitted effect of over 40% in size. Further: potency means the concentration at half of the fitted maximal effect. In a few lines:
as §3

Assay [9] in a line: qHTS RealTime-Glo MT Cell Viability Assay in HEK293 cells - 0 hour (AID 1224880). Further: top concentration of the series differs between compounds; nearly all actives have a fitted effect of over 45% in size. The gist of the method:
as §1

A short description of assay [10]: A CellTox Green Cytotoxicity Assay to monitor cytotoxicity in HEK293 cells - 32 hour (AID 1224881). Further: nearly all actives have a fitted effect of over 40% in size. In a few lines: as §2
On the % scale 0 is the no-effect control and ±100 the full control effect.

Turning to `CCOc1ccc(NC(N)=O)cc1`, the Potency result in assay [1], in [4], in assay [5], in [6], in assay [7] and in [8] was “inactive” each time. In addition, the Potency entry in assay [10] was “inactive”. Also, the result in assay [2] and in [9] was inactive. Besides, the max response in assay [3] was 4.66%.
As for `Cc1nc(-c2ccccn2)ncc1C(=O)Nn1cc(C)c2cc(F)ccc21`, the figures for the Potency in assay [1] and in [3] were 1740 nM (active) and 1380 nM (active), respectively. The call in assay [2] and in assay [9] was inactive. Also, the Potency entry in assay [4], in assay [5], in assay [6], in [7], in assay [8] and in assay [10] was “inactive” each time.
For the molecule `CN(CCCN1c2ccccc2CCc2ccccc21)CC(=O)c1ccc(Cl)cc1`, the Potency entry in assay [1], in assay [4], in assay [5], in assay [6], in assay [7] and in assay [10] was “inactive” each time. Also, the molecule was called inactive in assay [2] and in assay [9]. Besides, the max response in assay [3] was -24.7%. Also, the Potency in assay [8] was 21300 nM (active).
Consider `CC(=O)OC(C)OC(C)=O`, for which the Potency entry in assay [1], in assay [4], in assay [5], in [6], in assay [8] and in [10] was “inactive” in each case. The call in assay [2] and in [9] was inactive. In [3], the max response was 0.965%.
As for `Cc1ccc(C)c(N)c1`, the Potency entry in assay [1], in assay [4], in [5], in assay [6], in assay [7] and in assay [8] was “inactive” each time. Also, the Potency entry in assay [10] was “inactive”. Besides, in assay [2], the call was inactive. Further, in assay [3], the max response is 4.84%.
For `COC(=O)c1ccc2cc(C(=O)OC)ccc2c1`, the results for the activity change, negative = cytotoxicity in [1] and in assay [9] were -1.54% [at 15.8 µM] and 3.21% [at 15.8 µM], respectively. Also, the viability change, negative = cytotoxic in assay [2] was 6.16% [at 15.8 µM]. Further, the max response in [3] was -1.06%. Further, the activity change in assay [4] is 4.58% [at 15.8 µM, active compounds read high]. Also, the cytotoxicity increase in assay [5] was -13.5% [at 15.8 µM]; in assay [8], -18% [at 15.8 µM]; in [10], 1.19% [at 15.8 µM]. In addition, in assay [6], the activity change, negative = cytotoxic is 0.0732% [at 15.8 µM].
Regarding `CCN1CC(CCN2CCOCC2)C(c2ccccc2)(c2ccccc2)C1=O` (stereo not given), the Potency entry in [1], in assay [4], in assay [5], in [6], in assay [8] and in assay [10] was “inactive” in each case. Further, the outcome in [2] and in [9] was inactive. For the same molecule, the max response in [3] was 20.2%.
For `CC1=CC(=O)CC(C)(C)C1=O`, the Potency result in assay [1], in assay [4], in assay [5], in assay [6], in [8] and in [10] was “inactive” in each case. The molecule was called inactive in assay [2] and in [9]. In [3], the max response was -4.9%.
In the case of `NCCC(O)(P(=O)(O)O)P(=O)(O)O`, the Potency entry in assay [1], in assay [4], in assay [5], in assay [6], in assay [7] and in [10] was “inactive” each time. Moreover, the molecule was called inactive in assay [2] and in assay [9]. Also, the max response in assay [3] was 3.89%.
Regarding `CC(C)O`, the Potency entry in assay [1], in [4], in [5], in assay [6], in [8] and in assay [10] was “inactive” throughout. Also, the molecule was called inactive in assay [2] and in [9]. Besides, in [3], the max response was -1.12%.
In the case of `O=C(O)c1cccc(Cl)c1Cl`, the Potency result in assay [1], in assay [4], in [5], in assay [6], in assay [7] and in [8] was “inactive” each time. Moreover, the Potency entry in assay [10] is “inactive”. The molecule was classed as inactive in [2] and in assay [9]. In assay [3], the max response was -7.63%.
In the case of `Cc1ncc(CO)c(CN)c1O`, the Potency result in [1], in assay [4], in assay [5], in assay [6], in assay [7] and in [10] was “inactive” throughout. For the same molecule, the molecule was classed as inactive in assay [2] and in assay [9]. Moreover, the max response in [3] was 4.15%.
Take `O=C(CC(=O)C(F)(F)F)c1ccccc1`: the Potency result in assay [1], in [4], in assay [5], in assay [6], in assay [7] and in [8] was “inactive” in each case. Also, in assay [10], the Potency entry is “inactive”. In assay [2], the molecule was classed as inactive. Further, the max response in assay [3] was -4.62%.
Turning to `CCCN(CCC)C(=O)C(CCC(=O)O)NC(=O)c1ccccc1` (stereo not given), the Potency result in [1], in [4], in assay [5], in [6], in assay [7] and in assay [8] was “inactive” throughout. Also, the Potency entry in [10] was “inactive”. In addition, the molecule was classed as inactive in [2] and in assay [9]. Besides, in assay [3], the max response was 3.51%.
For the molecule `C=O`, the Potency entry in assay [1], in assay [4], in assay [5], in [6], in [7] and in [10] was “inactive” in each case. Also, the molecule was classed as inactive in assay [2] and in assay [9]. Moreover, the max response in assay [3] is -2.52%.
Turning to `Nc1ccc2ccccc2c1S(=O)(=O)O`, the Potency entry in assay [1], in [4], in assay [5], in [6], in assay [7] and in [10] was “inactive” throughout. The result in [2] and in [9] was inactive. Besides, in [3], the max response was -4.03%.
Consider `CC(C)NCC(O)COc1ccc(CCOCC2CC2)cc1` (stereo not given), for which the Potency result in assay [1], in [4], in [5], in assay [6], in [7] and in [8] was “inactive” in each case. The Potency entry in [10] was “inactive”. In addition, the call in assay [2] and in assay [9] was inactive. Also, the max response in [3] is -6.16%.
Consider `Nc1cccc(S(=O)(=O)O)c1`, for which the Potency result in assay [1], in [4], in assay [5], in assay [6], in [7] and in assay [8] was “inactive” in each case. Also, the Potency entry in assay [10] is “inactive”. For the same molecule, the outcome in assay [2] was inactive. Besides, the max response in [3] was 3%.
Turning to `CCCNC(C)C(=O)Nc1c(C)csc1C(=O)OC` (stereo not given), the Potency entry in assay [1], in [4], in assay [5], in [6], in assay [7] and in [10] was “inactive” each time. The result in [2] and in assay [9] was inactive. In assay [3], the max response was -5.59%.
Consider `N#Cc1ccc(C(c2ccc(C#N)cc2)n2cncn2)cc1`, for which the Potency entry in assay [1], in assay [4], in assay [5], in assay [6], in assay [8] and in [10] was “inactive” each time. Further, the molecule was called inactive in [2] and in assay [9]. Besides, in [3], the max response was -0.518%.
Consider `Oc1ccccc1C=NCc1ccccc1`, for which the Potency result in assay [1], in assay [4], in assay [5], in assay [6], in assay [7] and in assay [10] was “inactive” each time. In addition, the outcome in [2] and in assay [9] was inactive. For the same molecule, the max response in assay [3] was 1.18%.
As for `CCOC(=O)NCCC[Si](OCC)(OCC)OCC`, the Potency result in assay [1], in [4], in assay [5], in [6], in assay [7] and in [8] was “inactive” in each case. In addition, the Potency result in [10] was “inactive”. Moreover, the call in assay [2] and in [9] was inactive. The max response in [3] was 4.72%.
